Tau ThT inhib: tau fibrillization inhibition (ThT binding); AID 1460; Potency, µM (top dose mostly 57.4 µM), inactives show at the top dose activity, negative = inhibition, most hits filed as inhibitors; 270,000 compounds, 2.1% hits; recombinant tau K18 P301L, heparin-induced fibrillization, ThT fluorescence; further: nearly all actives have a fitted effect of over 55% in size
Target sequence (P10636 561-689 P618L limits assumed): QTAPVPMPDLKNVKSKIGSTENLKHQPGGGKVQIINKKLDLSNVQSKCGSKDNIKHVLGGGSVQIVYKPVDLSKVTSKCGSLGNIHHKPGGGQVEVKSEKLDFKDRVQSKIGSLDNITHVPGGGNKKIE
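Heparin-induced (20 uM) aggregation of recombinant human K18 P301L tau, 15 uM unlabeled with 0.24 uM labeled, pH 7 acetate buffer, 6 hr at 37 C with compound. Fibrils quantified by 30 uM ThT fluorescence after 1 hr ambient incubation.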
TexasRed fluor: alters Texas Red total fluorescence, flagging assay interference; TRb/SRC2 Texas Red total fluorescence interference; Potency, µM (doses to about 106 µM), without a hit: top-dose fluorescence change, negative = quenching; 280,000 compounds, 0.29% hits; AID 1479; active means well fitted curve in either direction with a large enough effect; inconclusive means small, poorly fitted or top-dose-only effect
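Flags fluorescent or light-absorbing compounds by total fluorescence, S + 2P, at 555 nm excitation and 632 nm emission. Mixture: 20 nM Texas Red SRC2 peptide, 0.6 uM human TRb LBD, 1 uM T3, 5% DMSO; compound exposure 5 h at ambient temperature.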
JMJD2E inh: inhibitors of human JMJD2E histone demethylase. 230,000 compounds, 1.6% hits. Potency, µM (highest dose often 57.1 µM), inactives show top-dose activity change, negative = inhibition, usual class: inhibitors. B2RXH2. JMJD2E catalytic domain, FDH-coupled NADH fluorescence (FDH is formaldehyde dehydrogenase);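 further: 0% = wells with enzyme and -100% = buffer wells without enzyme; nearly all actives have a fitted effect of over 50% in size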
Tau fibril FP: blocks human tau fibril formation measured by polarization | P10636 | K18 P301L tau heparin fibrillization, Alexa594 FP, 6 h | Potency, µM (series often up to 57.7 µM), without a hit: at the highest dose activity, negative = inhibition, usual class: inhibitors | 280,000 compounds, 0.39% hits | AID 1468; further: nearly all actives have a fitted effect of over 55% in size
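Heparin (20 uM) drove fibril formation of recombinant tau K18 P301L, 15 uM unlabeled with 0.24 uM Alexa 594 label, for 6 hr at 37 C in 100 mM sodium acetate pH 7. Fluorescence polarization (555/632 nm) read 1 hr after 30 uM ThT.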
Tau fluor counter: counter-screen for tau fibril formation inhibitors | tau K18 P301L Alexa594 fluorescence, heparin fibrillization | Potency, µM (titrated, usually from 57.7 µM), without a hit: at the top dose activity change, negative = decrease | 280,000 compounds, 0.93% hits | AID 1463; further: nearly all actives have a fitted effect of over 55% in size
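Human tau K18 P301L (15 uM unlabeled, 0.24 uM Alexa 594-labeled) in 100 mM sodium acetate pH 7 with 20 uM heparin, 6 hr at 37 C. ThT 30 uM added, 1 hr ambient; Alexa 594 FP and total fluorescence read at 555/632 nm.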
TRb SRC2 PPI: inhibitors of human thyroid hormone receptor beta-SRC2 interaction | Potency, µM (highest dose often 106 µM), for the others: at the highest dose activity change, negative = inhibition, actives largely listed as inhibitors | 280,000 compounds, 0.065% hits | AID 1469 | P10828 | TRbeta-SRC2 peptide binding, fluorescence polarization; receptor liganded with 1 µM T3;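 further: plate controls were bound peptide for no effect and peptide without receptor for full effect; nearly all actives have a fitted effect of over 50% in size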
Target sequence (P10828 whole entry, looked up): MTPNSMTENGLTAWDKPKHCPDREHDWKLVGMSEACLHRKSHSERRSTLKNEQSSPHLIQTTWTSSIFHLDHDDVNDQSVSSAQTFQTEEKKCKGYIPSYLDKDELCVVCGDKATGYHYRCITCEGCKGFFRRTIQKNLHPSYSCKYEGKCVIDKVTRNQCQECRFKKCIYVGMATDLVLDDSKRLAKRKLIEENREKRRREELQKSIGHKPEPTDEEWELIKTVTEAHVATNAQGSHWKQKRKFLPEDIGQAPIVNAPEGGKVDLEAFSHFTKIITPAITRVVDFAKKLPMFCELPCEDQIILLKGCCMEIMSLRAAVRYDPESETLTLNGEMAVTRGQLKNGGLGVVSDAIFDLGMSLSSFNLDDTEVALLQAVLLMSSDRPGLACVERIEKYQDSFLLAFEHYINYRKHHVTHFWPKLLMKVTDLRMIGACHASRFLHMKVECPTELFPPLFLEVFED
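Binding of a 20-amino-acid Texas Red SRC2 peptide (20 nM) to TRb ligand-binding domain (0.6 uM) with agonist T3 at 1 uM was followed by fluorescence polarization after a 5 hr room-temperature incubation.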
Active calls of the source: *; ? = inconclusive; . = not tested or not shown; [ ] = dose if it differs, or a comment. This is a sample that favours compounds with a hit; in the whole collection about 3.5% have one here. Unless noted, the call rests on the fitted dose curve; in most records, active means well fitted curve in the direction sought with a large enough effect; inconclusive means small, poorly fitted or top-dose-only effect, or another doubt; inactive means no such curve, though single readings can be large; an effect the other way counts as inactive or inconclusive. Unless noted, on the % scale 0 is the no-effect control and ±100 the full control effect; potency means the concentration at half of the fitted maximal effect.

SMILES | Tau ThT inhib | TexasRed fluor | JMJD2E inh | Tau fibril FP | Tau fluor counter | TRb SRC2 PPI
Fc1ccc(/C=N/c2c(-c3ccc(F)cc3)nc3n2CCS3)cc1 | ? | -1% | 5% | 2% | -27% | -7%
N#Cc1ccc(NC(=O)Cn2c3[n+](c4ccc(C(F)(F)F)cc42)CCCCC3)cc1 | 8% | -2% | 25µM* | -15% | -3% | 4%
Brc1ccc(-c2csc(NNC3=NCCCCC3)n2)cc1 | ? | -13% | 6% | -6% | ? | 2%
C(CNC1C2CC3CC(C2)CC1C3)CN1CCOCC1 (stereo unspecified) | -8% | -1% | 3% | -4% | -11% | -6%
CC(C(=O)NCCCc1ccccc1)c1ccc([N+](=O)[O-])cc1 (stereo unspecified) | 1% | -9% | -3% | -10% | -4% | -11%
COc1ccc(C2=NOC(C(=O)NCC(C)C)C2)cc1 (stereo unspecified) | 0% | 3% | 0% | -5% | 2% | 3%
CC(=O)c1c(C)[nH]c(C(=O)Nc2nc(-c3ccc(-c4ccccc4)cc3)cs2)c1C | 2% | -1% | ? | 40µM* | ? | -1%
C[C@@H]1C=C(C(=O)N2CCN(C)CC2)O[C@H](OCc2ccc(CO)cc2)C1 | -6% | 0% | -1% | -1% | -8% | 4%
COc1cc2c(cc1NC(=O)c1cccc(S(=O)(=O)N(C)C)c1)oc1ccccc12 | 2% | -1% | ? | ? | ? | 3%
Cn1cc([N+](=O)[O-])c(C(=O)Nc2ccc3nc(-c4ccccc4)[nH]c3c2)n1 | 16µM* | -9% | ? | -4% | ? | 0%
COC(=O)c1c(NC(=O)C2c3ccccc3Oc3ccccc32)sc2c1CCC(C)C2 (stereo unspecified) | -6% | ? | . | -5% | -2% | -4%
CCOP(=O)(c1ccc(N(C)C)cc1)C(O)c1ccncc1 (stereo unspecified) | -24% | -2% | ? | ? | -7% | 12%
Cc1cc(C)nc(NS(=O)(=O)c2ccc(N/C=C/C(=O)c3ccc(Cl)cc3)cc2)n1 | -11% | -31% | 22µM* | -5% | -9% | -2%
Nc1ccc(O)cc1C(=O)OCC(=O)c1ccc(C2CCCCC2)cc1 | ? | -4% | ? | -1% | 13µM*[quencher] | 4%
O=C(Nc1nc(-c2cc3ccccc3oc2=O)cs1)c1ccc(Br)o1 | 7% | 3% | -4% | 6% | 8% | 14%
O=C(/C=C/c1ccccc1Cl)Nc1cccc(S(=O)(=O)NC2=NCCCCC2)c1 | 1% | 3% | -15% | ? | 14µM*[quencher] | 4%
CC(=O)OCC1=C(C(=O)O)N2C(=O)[C@@H](NC(=O)CSc3ccncc3)[C@@H]2SC1 | . | -1% | 4%[25.5 µM] | . | . | -5%
O=C1CCN(S(=O)(=O)c2ccccc2)CCN1CCOCc1ccccc1 | 6% | -1% | -8% | -2% | -3% | 10%
O=c1cc(-c2ccc(O)cc2)oc2cc(O[C@@H]3O[C@H](CO)[C@H](O)[C@H](O)[C@H]3O)cc(O)c12 | . | 1% | . | . | . | -2%
CSc1ccc(/C=N/N2CCN(Cc3ccccc3)CC2)cc1 | ? | -3% | 11µM* | 12% | ? | 2%
CCc1ccc(NC(=O)C(=O)NCC(c2cccnc2)N2CCN(c3ccc(F)cc3)CC2)cc1 (stereo unspecified) | -11% | 100µM*[quencher] | . | 15% | -4% | -18%
Cc1cc(C)cc(NC(=O)CC2NCCNC2=O)c1 (stereo unspecified) | -11% | -1% | -4% | -2% | -1% | -4%
COc1ccccc1NC(=S)N/N=C1\CC(C)(C)Oc2ccc(O)cc21 | ? | -2% | ? | ? | ? | 4%
CCS(=O)(=O)N1CC(=O)N(c2ccc(Cl)cc2)C(C)(C(=O)NC2CCCCCC2)C1 (stereo unspecified) | 4% | 18µM*[quencher] | . | 4% | 10% | -5%
Clc1cnc(N/N=C/c2cccs2)c(Cl)c1 | ? | -6% | -9% | 2% | -18% | 3%
SMILES | Tau ThT inhib | TexasRed fluor | JMJD2E inh | Tau fibril FP | Tau fluor counter | TRb SRC2 PPI
S=C(Nc1ccccc1)Nc1ccc2cn[nH]c2c1 | 8.9µM* | -9% | ? | -12% | ? | -7%
O=C1/C(=C\c2ccc(O)c(O)c2)N=C2CCCCCN12 | ? | -2% | 13µM* | -5% | -24% | 1%
CCOc1ccc(/C=C2/SC(=S)N(C(C(=O)O)c3ccccc3)C2=O)cc1OCC (stereo unspecified) | 16µM* | -7% | ? | ? | -35% | -11%
CCOc1ccc(Nc2ccc(N3C(=O)CCC3=O)cc2[N+](=O)[O-])cc1 | 5µM* | -2% | 2% | -5% | ? | -12%
CCNC(=O)c1ccccc1-c1nc(-c2ccccc2)no1 | -13% | 0% | 2% | -5% | -13% | -7%
Nc1ccccc1Nc1ccccc1 | ? | 9% | ? | 1% | -29% | -22%
Cc1ccc(C(=O)N/N=C/c2cccc(OC(=O)/C=C/c3ccco3)c2)cn1 | ? | -2% | -18% | -1% | ? | 2%
COc1ccc(C2CC(c3ccc4ccccc4c3)=NN2C(=O)CN2C(=O)CCC2=O)cc1 (stereo unspecified) | -13% | -4% | ? | 1% | -13% | -5%
CC1=NN(c2cccc(C(=O)O)c2)C(=O)/C1=C\C=C/c1ccccc1 | 7.1µM* | -2% | -13% | ? | ? | 1%
COc1cccc(Nc2nc(-c3sc(NC(=O)CC(C)C)nc3C)cs2)c1 | 16µM* | 4% | -7% | 6% | 16µM*[quencher] | 5%
CCN(CC)CCCNc1oc(-c2ccc(OC)c(OC)c2)nc1C#N | 0% | 0% | 2.2µM* | 3% | -6% | 12%
Cc1ccc(Nc2nc(N)c([N+](=O)[O-])c(NCc3ccco3)n2)cc1C | 16µM* | -3% | 7% | ? | 28µM*[quencher] | 6%
Cc1cc(O)ccc1N=Cc1c(C(F)(F)F)[nH][nH]c1=O | 25µM* | 32µM*[fluorescent] | -4% | 32µM* | ? | 6.3µM*
O=[N+]([O-])c1ccccc1N/N=C/c1cc2ccccc2nc1Cl | 2.2µM* | 4% | -1% | 6% | -29% | 8%
O=C(COC(=O)c1cccc2c1C(=O)c1ccccc1C2=O)NC1CCCCC1 | -20% | -5% | 0% | 13% | ? | 6%
CCN1C=C(Cc2cccs2)C2=C(C1)C(c1cccs1)C(C#N)=C(N)O2 (stereo unspecified) | 22µM* | -4% | ? | -9% | -23% | -7%
CCc1ccc(-c2csc(NC(=O)c3cccnc3)n2)cc1 | -12% | -1% | -10% | 10% | -6% | -4%
O=C(CSc1nc2ccccc2n1CCc1ccccc1)N1CCOCC1 | -8% | 1% | 1% | 6% | -4% | -2%
O=[N+]([O-])c1cccc(N/N=C/c2cc([N+](=O)[O-])ccc2O)c1 | ? | -5% | 2% | 4% | ? | 11%

Screening data deposited in PubChem by National Center for Advancing Translational Sciences (NCATS).
